BaF3 tox: reduces parental Ba/F3 cell viability, JAK2V617F counter-screen; 1.1% of 220,000 active; CellTiter-Glo ATP luminescence; inhibition, % at 5.6 µM;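 active = inhibition above a per-campaign cutoff, the mean inhibition of all tested compounds plus 3 SD, cut at about 27% in these data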;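 also: 0% = DMSO wells and 100% = JAK Inhibitor I control wells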
APP transl inh: APP translation inhibition | 0.82% of 190,000 active | inhibition, % at 2 µM | SH-SY5Y APP 5'UTR-luciferase reporter, luminescence;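 active = inhibition above a set limit, derived from the sample mean plus 3 SD, cut at about 45% in these data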
KLF5 inhibitor: inhibitors of KLF5 expression; DLD-1 KLF5 promoter-luciferase reporter, luminescence; inhibition, % at 5 µM; 0.23% of 290,000 active;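 active = inhibition above a per-plate limit of that plate's mean compound inhibition plus 3 SD, cut at about 60% in these data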;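 also: 0% = DMSO wells and 100% = LY294002 at 200 µM; higher means less KLF5 promoter-driven luciferase light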
Ba/F3 V617F tox: lowers viability of Ba/F3 cells expressing EpoR and JAK2V617F; AID 1446; 1.1% of 220,000 active; ATP luminescence; inhibition, % at 5.6 µM;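 active = inhibition above the campaign mean plus 3 SD over all tested compounds, cut at about 24% in these data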;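 also: cytokine-independent growth of Ba/F3 cells driven by EpoR plus mutant JAK2; 0% = DMSO-treated cells and 100% = JAK inhibitor I control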
aSyn UTR inh: MLPCN primary screen, SNCA 5' untranslated region. 0.82% of 300,000 active. inhibition, % (tested at 7.5 µM). alpha-synuclein 5'UTR reporter, inhibitor activity; in the data active = inhibition above about 60%;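 also: H4 neuroglioblastoma cells stably carrying SNCA 5'UTR luciferase fusion; 0% = DMSO wells and 100% = positive control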
IEC-6 tox: counter-screen for KLF5 inhibitors: cytotoxicity in IEC-6 cells; inhibition, % at 5 µM; AID 1825; IEC-6 cytotoxicity, luminescence viability; 0.78% of 290,000 active;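 also: 0% = plate median of test compound wells and 100% = cytotoxic reference compound wells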
IEC-6 tox confirm: IEC-6 cytotoxicity, confirmation assay; 63% of 1,900 active; IEC-6 rat intestinal epithelial viability, luminescence; shares compounds with IEC-6 tox; AID 1907; inhibition, % at 5 µM;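 also: 0% = vehicle and 100% = reference cytotoxic drug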
Starred values were filed as active, the others as inactive; ? = inconclusive; . = no result given. This is a sample that favours compounds with a hit; in the whole collection about 2.2% have one here. Rule as the data show it, unless noted: active = inhibition above about 22%; inactive = the rest.

SMILES | BaF3 tox | APP transl inh | KLF5 inhibitor | Ba/F3 V617F tox | aSyn UTR inh | IEC-6 tox | IEC-6 tox confirm
O=C(Cc1cccc2ccccc12)Nc1ccc(Br)cc1C(=O)O | . | . | 9 | . | 18 | 25* | 3
N#CCCN1CCN(S(=O)(=O)c2ccc(S(=O)(=O)N3CCOCC3)cc2)CC1 | 6 | 4 | -22 | 0 | 7 | 2 | .
Cc1nc(C)c(C(=O)Nc2ncc([N+](=O)[O-])s2)o1 | 15 | -72 | 8 | 9 | 50 | -7 | .
CC(C)c1nnc(NC(=O)c2nc(S(=O)(=O)Cc3ccccc3F)ncc2Cl)s1 | . | . | -2 | . | -72 | 18 | .
CCc1nnc(NC(=O)c2ccc(OC)cc2)s1 | 7 | -129 | -34 | -1 | 21 | 36* | 2
CCC(=O)N1CCN(c2ccc(Cl)cc2NC(=O)c2ccc([N+](=O)[O-])o2)CC1 | . | . | -25 | . | -58 | 34* | 8
CCCc1nc2n[nH]c(N)c2c2c1CCC2 | 0 | 6 | 1 | 1 | 29 | 7 | .
O=C(CSc1ncnc2nc[nH]c12)c1ccc(Cl)cc1 | . | . | -14 | . | 14 | 41* | 23*
Cc1ccc(C)c(NC(=O)Cn2nnc(C(=O)NCc3ccco3)c2N)c1 | . | . | 41 | . | -2 | 24* | 18
COc1cc(NC(=O)c2cc(-c3ccccc3Cl)on2)cc(OC)c1OC | . | . | 23 | . | -76 | 55* | 33*
COc1cc(C(=O)Nc2ccccc2C(=O)Nc2ccccn2)cc(OC)c1OC | . | . | 34 | . | -67 | 33* | 21
CCN(CC(=O)Nc1ccc(NC(C)=O)cc1)C(=O)COc1ccccc1Cc1ccccc1 | . | . | -10 | . | 26 | -8 | .
CCCCC(=O)NC(c1ccccc1)c1ccc2cccnc2c1O (configuration not stated) | . | . | 96* | . | 68* | 24* | 54*
Nc1cc2c(cc1[N+](=O)[O-])OCO2 | 5 | -11 | -14 | 2 | -9 | 1 | .
c1ccc(-c2[nH]ncc2CN2CCN(Cc3ccc4c(c3)OCO4)CC2)cc1 | 3 | . | 2 | -4 | 12 | 0 | .
Cc1nsc2nc3c(F)c(F)c(F)c(F)c3cc12 | . | . | -2 | . | -49 | 29* | 5
CCc1nnc(NC(=O)c2nc(S(=O)(=O)Cc3ccccc3)ncc2Cl)s1 | . | . | 9 | . | -24 | 34* | 7
O=C(c1cc(COc2cccc3cnccc23)on1)N1CCCC(CCCO)C1 (configuration not stated) | . | . | 6 | . | -5 | 23* | 25*
O=C(Nc1cc(=O)[nH]c(=O)[nH]1)c1cccc(C(F)(F)F)c1 | . | . | -16 | . | -4 | -2 | .
CC1OC(OC2C(CO)OC(OC3C(CO)OC(O)C(O)C3O)C(O)C2O)C(O)C(O)C1N[C@@H]1C=C(CO)[C@@H](O)C(O)[C@H]1O (some centres not stated) | . | . | -17 | . | 4 | -8 | .
CC(/C=C/c1ccccc1)=N\NC(=O)c1cc(C)nc2ccccc12 | 52* | . | 40 | 33* | -29 | 40* | 5
NC(=O)c1cc(Br)cc2c3c([nH]c12)CCCC3 | 4 | -18 | 4 | 3 | 1 | 1 | .
O=C(COC(=O)c1cccs1)NCC1CCCCC1 | 4 | -1 | 11 | -1 | -2 | -4 | .
O=Nc1c(-c2c(O)[nH]c3cc(Br)ccc23)[nH]c2ccccc12 | . | . | 4 | . | 77* | 23* | 3
COc1ccc(C(=O)NN(C)c2nc(-c3ccccc3)nnc2C(F)(F)F)cc1 | 12 | 11 | 1 | 4 | -9 | -3 | .
SMILES | BaF3 tox | APP transl inh | KLF5 inhibitor | Ba/F3 V617F tox | aSyn UTR inh | IEC-6 tox | IEC-6 tox confirm
CC(=O)Nc1ccccc1OCC(=O)c1cc(C)n(Cc2cccs2)c1C | 82* | -17 | -51 | 62* | -150 | 26* | 15
CO/N=C/c1ccc(OC)c(Oc2nc(OC)cc(OC)n2)c1 | 10 | 66* | 14 | -1 | 8 | 28* | 3
CCOc1ccc2[nH]c3c(N4CCc5ccccc5C4)ncnc3c2c1 | -3 | . | 12 | 5 | 33 | 40* | 90*
CC(=O)NC(c1ccccc1)c1cc([N+](=O)[O-])c2cccnc2c1O (configuration not stated) | 10 | -21 | -20 | 3 | -18 | -6 | .
CC(=O)OC1c2c(ccc3ccc(=O)oc23)OC(C)(C)C1OC(=O)CC(C)C (configuration not stated) | 5 | -1 | -4 | -1 | . | -2 | .
COc1ccc(NC(=O)/C(Cl)=C(/Cl)S(=O)(=O)Cc2ccccc2)cn1 | 31* | 77* | 11 | 73* | -26 | 31* | 47*
O=C(/C=C/c1ccccc1)c1ccc2c(c1)OCCCCO2 | 0 | -147 | -80 | 0 | -198 | 1 | .
C[N+](C)(C)CCCCCC[N+](C)(C)C | . | . | . | . | 2 | . | .
COc1ccc(C(c2c(O)ccc3ccccc23)N2CCOCC2)c(OC)c1 (configuration not stated) | 0 | -74 | -38 | -1 | -55 | 35* | -1
COc1ccc(NC(=O)Cc2ccc(-c3ccccc3)cc2)cn1 | 14 | 18 | -14 | 4 | -13 | 40* | 22
COc1ccccc1C(=O)N1CCN(c2cccc(Cl)c2)CC1 | 83* | 95* | 60 | 80* | 64* | 77* | 55*
O=C(c1nc2ccccn2c1CNCCOc1cccnc1)N1CCOCC1 | 2 | 2 | -7 | 1 | -26 | -5 | .
CCOc1c(Cl)cc(C(=O)Nc2ccccc2C(=O)O)cc1Cl | 27* | 6 | -77 | 25* | -5 | 37* | 17
O=c1cc(N2CCOCC2)cnn1-c1ccccc1 | 5 | -17 | -39 | 1 | -123 | 2 | .
Fc1ccc(CSc2nncn2NCc2ccc3c(c2)OCO3)cc1 | 7 | 10 | -14 | 4 | 7 | 2 | .
COc1ccc(C(=O)Nc2nnc(C3=COCCO3)o2)cc1 | . | . | -48 | . | -2 | 1 | .
NC(=O)c1ccccc1NC(=O)CCCCCn1nnc2ccccc2c1=O | . | . | -29 | . | 14 | -4 | .
N=c1c(C(=O)NC2CCCCC2)cc2c(=O)n3ccccc3nc2n1Cc1ccco1 | . | . | 3 | . | -28 | 42* | 10
Cc1nc(NC(=O)c2ccco2)sc1C(=O)O | . | . | -2 | . | -18 | 35* | 27*
C/C(=N\NC(=O)c1cc(C)nc2ccccc12)c1cccs1 | 2 | . | 18 | 0 | 5 | 29* | -2
Cc1cc(C)c2c(c1)/C(=N/NS(=O)(=O)c1ccccc1)CCC2 | 0 | 18 | -21 | -3 | 18 | 6 | .
COc1ccc(-c2nc(-c3ccccn3)ncc2S(C)(=O)=O)cc1 | 11 | 11 | -11 | 1 | 14 | 2 | .
Cc1cc(C(=O)NCc2cc(F)cc3c2OCOC3)nn1C | -2 | . | 0 | 0 | -7 | -2 | .
CCOc1ccc(C(=O)C(CCC(CN(C)C)C(=O)c2ccc(OCC)cc2)CN(C)C)cc1 (configuration not stated) | 40* | 92* | 19 | 101* | -10 | 29* | 27*
Cc1nc2sc(-c3ccccc3)cc2c(=O)n1-n1cccc1 | 5 | -142 | -165 | 1 | -189 | 3 | .
CCO[C@@H]1OC(C(=O)Nc2ccccc2)=C[C@H](c2coc3ccccc3c2=O)[C@H]1CCCO | -4 | 4 | -22 | 6 | ? | 25* | 5

Screening data from PubChem.
